This note sets out measurements from PubChem BioAssay (EPA / NIEHS).

By AC50 is commonly meant the concentration giving half of the maximal activity seen.

Several values for one entry are separate records, joined by “and”; a condition that tells them apart may be missing. Equal values may be shown once. Some compounds were tested as several samples or in several runs, with calls that do not always agree. Activity calls are given as the source filed them. Rule for the calls: active = hit-call score of the fitted dose curve at least 0.9, where 1 is the maximum; inactive = score below 0.9.

Read-out in this assay: Pyruvate Dehydrogenase Kinase 4 (PDK4), PDK4 (gene 5166)
The assay can be described thus: LTEA_HepaRG_PDK4: Life Technologies and Expression Analysis (LTEA) Assay for Pyruvate Dehydrogenase Kinase 4 (PDK4) using HepaRG (AID 2283525). The note with it: mRNA level, 48 h; actives raise or lower the signal. Here is the method: LTEA_HepaRG is a cell based, multiplexed-readout assay that uses HepaRG, a human liver cell line, with measurements taken at 48 hours after chemical dosing on a 96-well plate.LTEA_HepaRG_PDK4 is one of 102 assay component(s) measured in the LTEA HepaRG cell culture assay. It is a marker of Diseases associated with PDK4 including Platelet Glycoprotein Iv Deficiency and Diabetes Mellitus, Noninsulin-Dependent.Data from the assay component LTEA_HepaRG_PDK4 was analyzed into 1 endpoint. This assay endpoint, LTEA_HepaRG_PDK4, was analyzed with bidirectional fitting relative to DMSO as the negative control and baseline of activity. Using a type of inducible reporter, measures of mRNA induction for gain or loss-of-signal activity can be used to understand regulation of transcription factor activity. To generalize the intended target to other relatable targets, this assay endpoint is annotated to the kinase intended target family, where the subfamily is serine/threonine kinase.
A total of 1060 chemcials from the ToxCast library were tested in eight-point concentration-response experiments. Cell culture and cytotoxicity assays were conducted at Thermo Fisher Scientific's Custom Services facility (Madison, WI). A single lot of human HepaRG cells (Thermo Fisher Scientific, Frederick, MD) was used for the cell culture experiments. 96-well format collagen type I coated plates of human HepaRG cells were prepared using established methods. Briefly, cryopreserved HepaRG cells were thawed, plated at a density of approximately 100,000 cells/well in HepaRG Thaw, Plate, and General Purpose media (HPRG770, Thermo Fisher Scientific), and incubated for 48 hours. 0.5% DMSO was selected as vehicle control to balance the requisite need of DMSO in HepaRG cultures to maintain differentiation (for example, baseline metabolism, proportions of hepatocytes vs. cholangiocytes), while enabling further hepatic receptor pathway activation (for example, PXR and CAR) in response to chemical exposure. 48 hours after plating, the culture medium was replaced with HepaRG Serum-Free Incudtion Media. Cells were exposed to each test chemical in duplicate and maintained in CO2 incubators for another 48 hours. Chemical plates were thawed to room temperature and 200x concentrations of treatment groups were prepared. 8-point conentration-reponse curves were made with the highest exposure at 100 uM, followed by half-log dilutions, all in 0.5% DMSO. Each test plate contained variouse controls, induction positive controls (1mM phenobarbital), cytotoxicity positive controls ([…] aflatoxin B1), vehicle controls (0.5% DMSO), and total lysis controls (0.5% DMSO). Cell morphology images were taken using an Essen IncuCyte FLR automated microscope, with six 96-well plates imaged in about 24 minutes. Images were captured and exported and JPEG files. Spent culture media was transfered to black-well plates for the LDH assay, and remaining media was sorted at -80 C for later use. Cells were treated with RLT buffer and frozen until shipped for gene expression analysis. Total RNA was isolated from the cell suspension in 75 uL of Buffer RLT (Qiagen, Germantown, MD 20874) by Quintiles/Expression Analysis (Durham, NC) using a custom isolation procedure. Total RNA from each plate well was transferred to a preamplification plate. Fluidigm's 96.96 Dynamic ArrayTM (Fluidigm, Amsterdam, the Netherlands) technology was used for gene expression analyses by quantitative reverse transcription polymerase chain reaction (qRT-PCR, performed by Quintiles/Expression Analysis, Durham, NC)89. Standard TaqManTM Assays (Applied Biosystems/ThermoFisher Scientific, Foster City, CA) were used to assess the expression of 93 genes selected based on their selectivity and sensitivity to important hepatic receptors known to be modulated by environmental chemicals; importance in human hepatocyte functionality; and hepatotoxicity. […]
`CC1(c2ccc(Oc3ccccc3)cc2)OC(=O)N(Nc2ccccc2)C1=O` (stereo not given): the AC50 is 32.1 µM (active).
Turning to `N#Cc1c(Cl)c(Cl)c(Cl)c(C#N)c1Cl`, the AC50 is 75.6 µM (active).
On to `CCCN(CCC)c1c([N+](=O)[O-])cc(C(F)(F)F)cc1[N+](=O)[O-]`, for which the compound was called inactive.
In the case of `O=C(O)CCCOc1ccc(Cl)cc1Cl`, the AC50 was 50.8 µM (active).
As for `O=C1c2ccccc2C(=O)N1SC(Cl)(Cl)Cl`, the outcome was inactive.
Still for that read-out and setting: the value for `Clc1ccccc1-c1nnc(-c2ccccc2Cl)nn1` was “inactive”.
In the case of `O=[N+]([O-])/N=C1\NCCN1Cc1ccc(Cl)nc1`, the AC50 was 34.4 µM (active).
As to `Oc1cc(Cl)ccc1Oc1ccc(Cl)cc1Cl`, the result was inactive; the AC50 is 82 µM (active) and 88.4 µM (active).
As to `CC(C)(C)C(O)C(Oc1ccc(Cl)cc1)n1cncn1` (stereo not given), the result was inactive.
The same measure, in the same setting: the value for `C#CCN1C(=O)COc2cc(F)c(N3C(=O)C4=C(CCCC4)C3=O)cc21` was “inactive”.
`O=C(Nc1ccccc1)Nc1cnns1`: the half-maximal activity concentration (AC50) is 62.4 µM (active).
As to `COP(=S)(OC)Oc1ccc([N+](=O)[O-])cc1`, the call was inactive.
With `CCC(C)Nc1c([N+](=O)[O-])cc(C(C)(C)C)cc1[N+](=O)[O-]` (stereo not given), the outcome was inactive.
Take `O=S1OCC2C(CO1)C1(Cl)C(Cl)=C(Cl)C2(Cl)C1(Cl)Cl` (stereo not given): the compound was called inactive.
With `CC(C)OC(=O)Nc1cccc(Cl)c1`, the result was inactive.
The same measure, in the same setting: the entry for `CC(C)N(C(=O)COc1nnc(C(F)(F)F)s1)c1ccc(F)cc1` is “inactive”.
For the compound `CCOCN(C(=O)CCl)c1c(C)cccc1CC`, the AC50 is 50 µM (active).
With `O=S(=O)(O)C(F)(F)C(F)(F)C(F)(F)C(F)(F)C(F)(F)C(F)(F)C(F)(F)C(F)(F)F`, the half-maximal activity concentration (AC50) is 27 µM (active) [middle of 4 runs].
Consider `CCOC1Oc2ccc(OS(C)(=O)=O)cc2C1(C)C` (stereo not given), for which the AC50 is 85.7 µM (active).
With `COP(=O)(OC)OC=C(Cl)Cl`, the call was inactive.
Still for that read-out and setting: the value for `OCCOc1ccccc1` was “inactive”.
Take `ClC1C(Cl)C(Cl)C(Cl)C(Cl)C1Cl` (stereo not given): the call was inactive.
The same measure, in the same setting: the entry for `COc1nn(CSP(=S)(OC)OC)c(=O)s1` is “inactive”; for `O=C(NC(=O)c1c(F)cccc1F)Nc1ccc(OC(F)(F)C(F)OC(F)(F)F)c(Cl)c1` (stereo not given) it is “inactive”.
Take `O=C(O)C(F)(F)C(F)(F)C(F)(F)C(F)(F)C(F)(F)C(F)(F)C(F)(F)F`: the AC50 was 26.9 µM (active) and 21.7 µM (active).
For `Cc1[nH]c(=O)n(C(C)(C)C)c(=O)c1Cl`, the outcome was inactive.
Same read-out and setting: the entry for `CN1CSC(=S)N(C)C1` is “inactive”; for `CCC(C)(C)C(=O)OC1=C(c2ccc(Cl)cc2Cl)C(=O)OC12CCCCC2` it is “inactive”; for `CCc1ccc(C(=O)NN(C(=O)c2cc(C)cc(C)c2)C(C)(C)C)cc1` it is “inactive”.
Regarding `CNC(=O)Oc1cccc(N=CN(C)C)c1`, the compound was classed as inactive.
As to `CNC(=O)CSP(=S)(OC)OC`, the compound was called inactive.
Still for that read-out and setting: the entry for `CNC(=O)Oc1ccccc1OC(C)C` is “inactive”; for `N#CN` it is “inactive”.
As to `CC[C@H](C)[C@H]1O[C@]2(C=C[C@@H]1C)C[C@@H]1C[C@@H](C/C=C(\C)[C@@H](O[C@H]3C[C@H](OC)[C@@H](O[C@H]4C[C@H](OC)[C@@H](O)[C@H](C)O4)[C@H](C)O3)[C@@H](C)/C=C/C=C3\CO[C@@H]4[C@H](O)C(C)=C[C@@H](C(=O)O1)[C@]34O)O2` (tested in a mixture with another compound), the AC50 is 16.3 µM (active).
As for `CCCN(CCOc1c(Cl)cc(Cl)cc1Cl)C(=O)n1ccnc1`, the AC50 was 30.8 µM (active).
On the same count and under the same terms, the figure for `CC(C)(C)C(O)/C(=C\c1ccc(Cl)cc1Cl)n1cncn1` (stereo not given) is 29.4 µM (active).
Take `CCN(CC)C(=O)SCc1ccc(Cl)cc1`: the outcome was inactive.
Regarding `CNC(=O)/C=C(\C)OP(=O)(OC)OC`, the AC50 was 37.1 µM (active).
In the case of `CCC(C)(NC(=O)c1cc(Cl)c(C)c(Cl)c1)C(=O)CCl` (stereo not given), the call was inactive.
